# Assay outcomes as filed in PubChem.
# Sampled rows, rich in hits. Any-hit rate of the full collection: about 1%.
# TRb-SRC2 inh: TRbeta-SRC2 interaction inhibition; P10828; TRbeta-SRC2 peptide binding, fluorescence polarization; receptor liganded with 1 µM T3; Potency, µM (highest dose often 106 µM), hits mostly inhibitors; 0.065% of 280,000 active; also: nearly all actives have a fitted effect of over 50% in size
#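 Read-out is fluorescence polarization (555 nm excitation, 632 nm emission) of a Texas Red SRC2 coactivator peptide; loss of signal reflects blocked binding to human TRb ligand-binding domain in the presence of 1 uM T3.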
# TSHR antag: antagonists of human thyroid stimulating hormone receptor | activity change, negative = inhibition, % at 11.5 µM | TSHR-expressing cells, TSH-stimulated cAMP HTRF, 2 h; hits give low values | 0.2% of 330,000 active | AID 504810;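 active = activity change below a set negative limit, meaning inhibition stronger than a set level, cut at about -70% in these data; inconclusive = activity change between two set negative limits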
# Target sequence (P16473 whole entry, looked up): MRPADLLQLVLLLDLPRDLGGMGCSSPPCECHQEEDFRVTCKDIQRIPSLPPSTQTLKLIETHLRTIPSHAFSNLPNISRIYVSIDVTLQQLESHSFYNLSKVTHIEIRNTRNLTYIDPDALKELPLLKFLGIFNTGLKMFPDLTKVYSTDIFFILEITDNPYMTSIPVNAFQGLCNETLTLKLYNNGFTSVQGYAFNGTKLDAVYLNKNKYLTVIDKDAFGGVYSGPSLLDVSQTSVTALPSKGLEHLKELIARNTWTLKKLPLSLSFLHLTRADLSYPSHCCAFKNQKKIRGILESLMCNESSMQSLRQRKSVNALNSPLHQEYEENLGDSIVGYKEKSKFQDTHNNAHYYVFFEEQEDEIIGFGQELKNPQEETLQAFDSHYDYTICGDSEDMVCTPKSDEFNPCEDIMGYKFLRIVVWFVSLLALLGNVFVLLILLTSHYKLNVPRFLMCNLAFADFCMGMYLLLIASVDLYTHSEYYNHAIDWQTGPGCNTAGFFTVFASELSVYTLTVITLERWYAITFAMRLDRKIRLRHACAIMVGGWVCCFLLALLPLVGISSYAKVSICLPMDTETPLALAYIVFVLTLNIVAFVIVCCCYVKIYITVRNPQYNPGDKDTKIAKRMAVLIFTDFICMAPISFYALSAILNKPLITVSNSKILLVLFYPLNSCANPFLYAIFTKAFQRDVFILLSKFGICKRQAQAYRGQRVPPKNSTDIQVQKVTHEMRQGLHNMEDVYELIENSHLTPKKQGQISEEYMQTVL
#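 Read-out is FRET at 665 nm (cryptate excitation 337 nm) from a cryptate-tagged anti-cAMP antibody, competed by cell cAMP against cAMP-d2. Compounds are tested on freshly harvested TSHR cells challenged with 4nM TSH (EC80) for 2 hours at 37 deg C.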
# TexasRed fluor: counter-screen for TRb-SRC2 inhibitors: fluorescence interference | TRb/SRC2 Texas Red total fluorescence interference | Potency, µM (series often up to 106 µM) | 0.29% of 280,000 active | AID 1479; active = well fitted curve in either direction with a large enough effect; inconclusive = small, poorly fitted or top-dose-only effect
#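 Flags fluorescent or light-absorbing compounds by total fluorescence, S + 2P, at 555 nm excitation and 632 nm emission. Mixture: 20 nM Texas Red SRC2 peptide, 0.6 uM human TRb LBD, 1 uM T3, 5% DMSO; compound exposure 5 h at ambient temperature.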
# NPSR antagonist: neuropeptide S receptor (human) antagonism, cAMP; CHO-NPSR cells, cAMP TR-FRET, antagonist mode; 1% of 220,000 active; Q6W5P4; Potency, µM (doses to about 38.3 µM), actives largely listed as inhibitors; also: nearly all actives have a fitted effect of over 50% in size
# Coupling enz: coupling enzyme interference in Giardia aldolase counter-screen | coupling enzyme system counterscreen, AmpLite Red fluorescence | activity change, negative = inhibition, % at 58.2 µM, hits read low | 0.67% of 290,000 active | AID 2472; in the data active = activity change below about -30%
#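 First, compound is pin-transferred into glyceraldehyde-3-phosphate coupling-enzyme reagent at 57.5 uM final and held 10 min at RT. Next, substrate, coupling system and AmpLite Red are added. After 20 min RT, fluorescence (525/598 nm) is read.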
# TCR act: activates T cell receptor signaling | 330,000 tested, under 10 active | Potency, µM (highest dose often 9.22 µM), usual class: activators | primary human leukocytes, anti-CD3, IL-2 HTRF, 48 h | AID 504894
#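 IL-2 produced over 48 hr by a-CD3 bead-stimulated primary human leukocytes exposed to compounds was detected with a homogeneous time-resolved FRET immunoassay, 665nm acceptor signal after 320nm excitation.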
# Numbers stand for hits; – = inactive; ? = inconclusive; · = not tested or not shown; ! = not active in a repeat; [ ] = another dose, or the depositor's remark. Unless noted, calls follow the shape of the dose curve; as a rule, active = well fitted curve in the direction sought with a large enough effect; inconclusive = small, poorly fitted or top-dose-only effect, or another doubt; inactive = no such curve, though single readings can be large; an effect the other way counts as inactive or inconclusive.
SMILES,TRb-SRC2 inh,TSHR antag,TexasRed fluor,NPSR antagonist,Coupling enz,TCR act
OCCCCCNc1ncnc2ccccc12,–,–,–,–,–,–
COc1cccc(CNC(=O)CN2C(=O)N(c3ccc(C)cc3C)S(=O)(=O)c3ccccc32)c1OC,–,·,–,·,·,·
Oc1c(C(c2ccccc2F)N2CCN(Cc3ccccc3)CC2)sc2nc(-c3ccco3)nn12 (configuration not stated),–,·,–,·,·,·
CC(=O)c1ccc(N2C(=O)N(Cc3cccc(C(F)(F)F)c3)c3ccccc3S2(=O)=O)cc1,–,·,–,·,·,·
O=Nc1ccc(O)c2ncccc12,–,–,–,?,-35!,–
COc1cccc(C2CC(=O)N3CN(c4cccc(Cl)c4C)CSC3=C2C#N)c1OC (configuration not stated),–,–,–,–,–,–
COc1ccccc1-c1n[nH]c(=S)o1,–,–,–,–,–,–
Cc1ccc(C)c(Cn2c(SCC(=O)N(C)Cc3ccccc3)nc3ccccc32)c1,–,·,–,·,·,·
Cc1ccc(SCC(=O)NCc2ccccc2C)cc1,·,-122,·,·,–,–
CCOC(=O)N1CCN(C(=O)c2ccc3c(c2)NC(=O)/C(=C\c2ccc(OC)c(OC)c2)S3)CC1,·,-133,·,·,–,–
Cc1ccccc1CSCc1nc2ccccc2[nH]1,–,–,1.1µM[quencher],–,–,–
O=C(COC(=O)c1ccccc1NS(=O)(=O)c1cccs1)NCC12CC3CC(CC(C3)C1)C2,–,?,–,–,–,–
N#C/C(=N\Nc1ccc(Cl)cc1)C(=O)c1ccccc1,–,–,–,12.6µM,–,–
O=[N+]([O-])c1ccccc1-c1ccc(/C=N/n2cnnc2)o1,–,–,–,–,–,·
CCOC(=O)c1nn(-c2ccc(OC)cc2)c(=O)c2c(N)scc12,–,–,–,–,-53,–
Cc1cc(NC(=O)Cn2c(=O)nc(-c3ccccc3F)c3cc(Cl)ccc32)ccc1Br,–,·,0.035µM[quencher],·,·,·
CCn1c(=O)cc(OCC(=O)N2CCN(c3ccc(C)cc3)C(C)C2)c2ccccc21 (configuration not stated),–,·,–,·,·,·
COc1ccc(-c2cc3c(=O)n(CC(=O)Nc4ccc(Cl)cc4)nc(C)n3n2)cc1,·,–,·,·,·,–
Cc1ccc(S(=O)(=O)c2c(O)cc(C)c(NS(=O)(=O)c3ccc(Br)cc3)c2C)cc1,–,·,–,·,·,·
COc1cc2nc3c(c([Si](C)(C)C(C)(C)C)c2cc1OC)Cn1c-3cccc1=O,–,·,–,·,-42,·
CC(C)Nc1nc(N)nc(Cl)n1,–,·,–,·,·,·
COC(=O)C1CCCN1S(=O)(=O)c1ccc2ccccc2c1 (configuration not stated),–,-78,–,–,–,–
O=C(Nc1nc(-c2ccco2)c(-c2ccco2)s1)C1CC(=O)N(c2ccc3c(c2)OCCO3)C1 (configuration not stated),–,–,25µM[quencher],–,–,–
CCOC(=O)N1CCN(c2cc(NCCC(=O)O)c3c4c(onc24)-c2ccccc2C3=O)CC1,28µM,–,13µM[fluorescent],10µM,-54,–
Cc1ccc(SC(C)C(=O)Nc2ccccc2-c2ccccc2)cc1 (configuration not stated),–,–,–,–,–,–
SMILES,TRb-SRC2 inh,TSHR antag,TexasRed fluor,NPSR antagonist,Coupling enz,TCR act
Nc1cc2nn(-c3ccccc3)nc2cc1Cl,–,–,–,–,-43.8,–
CCOC(=O)N1CCN(c2ncnc3c2[nH]c2ccc(F)cc23)CC1,–,–,–,–,–,–
COC(=O)c1cccc(C)c1S(=O)(=O)NC(=O)Nc1nc(OCC(F)(F)F)nc(N(C)C)n1,–,·,–,·,·,·
Cc1cc(OCc2cc(C(=O)N(C)C(C)c3ccccn3)no2)cc(C)c1Cl (configuration not stated),·,-98,·,·,–,–
Fc1ccc(CNc2cc(-c3ccccc3)nc3nncn23)cc1,–,·,–,·,·,·
O=C(CSc1nnc(-c2ccccc2)o1)c1cccc([N+](=O)[O-])c1,–,·,11µM[quencher],·,·,·
Cc1ccc2cccc(NC(=O)COc3ccccc3Cl)c2n1,–,·,16µM[quencher],·,·,·
CCN(CC(=O)NCc1ccc(F)cc1)C(=O)/C=C/c1ccco1,–,–,–,–,-40,–
